Test results: ChEMBL document CHEMBL3988442, “University of Dundee, Small-Polar-MMV Screening Library” (2021)
About 13,000 (27%) of roughly 48,000 compounds showed an effect of 50% or more. This is one part of the list.

test system: Wolbachia pipientis; assay: Anti-Wolbachia Cell-Based Screen; type: functional; set-up: scale not given: in the data most compounds retested in dose-response had high values; details: 5 µM

SMILES	Percent Effect
CCCc1nc(C)c(C(=O)NS(=O)(=O)c2ccc(C#N)cc2)s1	11.71%
CCN1CCN(C(=O)c2ccc3c(c2)OCC(=O)N3)[C@H]2CS(=O)(=O)C[C@H]21	-0.2208%
CCc1cc(CN(C)C(=O)CN2CC3(CCNCC3)OC2=O)on1	3.162%
CN(CCCc1ccccc1)Cc1nc2c(cnn2C)c(=O)[nH]1	-1.148%
CCO[C@@H]1CC[C@H]2[C@H]1OCCN2S(=O)(=O)C1CC1	110.7%
Cc1[nH]nc(CCC(=O)NCC2CCN(C3CCCCC3)C2)c1C (configuration not stated)	82.83%
CC(=O)Nc1ccc2nn(C(C)C)cc2c1	3.305%
Nc1ncccc1CN1CCCn2nc(CCC(=O)NC3CC3)cc2C1	172.9%
CCC(=O)NC1CCCN(C(=O)Nc2cc(-c3ccccc3)on2)C1 (configuration not stated)	-16.23%
CN1C[C@@H](C(=O)N(C)C)[C@@]2(CCc3ccccc3C(=O)N2)C1.Cl	136.2%
O=C(Nc1ccc(CN2CCOCC2)cc1)c1nccn2ccnc12	-3.19%
Cc1noc(C)c1CN(C)Cc1csc(-c2ccc(C(C)C)cc2)n1	-1.572%
Cc1nc(C2CCCN2Cc2nc(C)c(C)o2)no1 (configuration not stated)	-0.5484%
Cc1cccc(CN2CC[C@@H]3O[C@@H](C(=O)N4CCN(C)CC4)C[C@@H]32)n1	123%
CN(C)CCN(Cc1ccc(Cl)cc1)C(=O)c1cc[nH]n1	3.118%
CN(Cc1ccsc1)C(=O)CN1CCCC1Cn1cccn1 (configuration not stated)	-10.05%
Cc1ccnc(N2CCC(NCCOc3ccccc3)CC2)n1	-3.135%
CN(C)CCN1CCOCC12CCN(C(=O)C1CC1)CC2.O=C(O)C(F)(F)F.O=C(O)C(F)(F)F	105.8%
CNc1nc(C(=O)NCC2CCOc3ccccc3C2)cs1 (configuration not stated)	3.092%
CN(C)Cc1nnc(C2CCCN(c3nccc4ccccc34)C2)n1C (configuration not stated)	5.407%
CCN(Cc1noc(C)n1)C(=O)CCn1c(C)cc2ccccc21	-6.675%
CCc1nnc2n1CCN(C(=O)c1ccc(-c3ccco3)nc1C)C2	-7.114%
Cc1noc(C)c1S(=O)(=O)N(C)Cc1nn(C)c(Cl)c1Cl	-15.6%
Cc1occc1C(=O)N1C[C@@H]2CN(S(C)(=O)=O)CCO[C@@H]2C1	-6.506%
CC(C)COC1CCN(C(=O)c2cc3ccccc3c(=O)[nH]2)CC1	-14.3%
N#CCCN(Cc1cccnc1)C(=O)c1ccn(-c2ccccc2)n1	1.241%

SMILES	Percent Effect
CC(C)(C)OC(=O)N1CCCCC(NC(=O)CCc2cccnc2)C1 (configuration not stated)	15.24%
Cc1ccc(CN2CCOC3(CCCN(C(=O)c4ccco4)C3)C2)s1.O=C(O)C(F)(F)F (configuration not stated)	12.79%
O=C(Cc1ccc(F)cc1)NCC1CCN(Cc2ccsc2)CC1	152.7%
COc1ccc2c(c1)CCCN(C(=O)NCC1CCCO1)C2 (configuration not stated)	114.2%
Cc1nn(C)c2nc(-c3ccccn3)nc(NC[C@@H]3CCCO3)c12	-8.15%
COCCN(C)C[C@@H]1CN(C(=O)c2c(C)cccc2OC)C[C@@H]1CO	2.605%
F[C@@H]1CN(Cc2nccs2)C[C@@H]1OCc1nc2cnccc2[nH]1	1.083%
Cc1nc(C(=O)N2CCc3[nH]nc(Nc4ccccc4)c3C2)co1	140.3%
COC(=O)N1CCC(Nc2cccc(F)c2C#N)CC1	6.326%
COC(=O)c1cc(C(=O)N2CCOCC2(C)C)n(-c2ccccc2)n1	-5.811%
COc1cccc(C(=O)Nc2ccc(OCCC(N)=O)cc2)c1OC	3.494%
COc1cc(CNCc2c(C)nn(CC(C)C)c2N(C)C)ccn1	90.35%
CC(C)NC(=O)N1Cc2nccn2CC(CN2CCCC2)C1.O=C(O)C(F)(F)F (configuration not stated)	12.37%
Cc1cc2nc(CO[C@H]3CN(C4CCC4)C[C@H]3F)[nH]c2cc1C	-5.771%
CCOCC(=O)N1CCC2(CC1)COCCN2CCN(C)C.O=C(O)C(F)(F)F.O=C(O)C(F)(F)F	122.8%
O=C(C1CCCCC1)N1CCCC2(CCN(c3cnccn3)CC2)C1.O=C(O)C(F)(F)F	1.174%
CN(CCO)C[C@@H]1CN(C(=O)Cc2ccc3ccccc3c2)C[C@@H]1CO	-10.71%
CCCS(=O)(=O)NC(=O)c1cc(C)n(-c2ccccc2)n1	6.254%
CCN(CC)C(=O)CN(C)C(=O)c1cccn1CCc1ccccc1	1.592%
CC(C)NC(=O)c1cc(-c2ccc(S(C)(=O)=O)cc2)nc2c1cnn2C	95.41%
FC(F)(F)CCc1ccnc(NC2CCOC2)n1 (configuration not stated)	0.7283%
N#Cc1ccc(OC2CCN(CC(=O)NCC3CCCO3)CC2)cc1 (configuration not stated)	1.578%
Cc1noc(C)c1CC(=O)N1CCCN(C)c2ccc(Cl)cc21	108.2%
CCc1ccc(CN(C)c2ccc(-c3nc(COC)no3)cn2)nc1	-21.07%
Cc1ccnn1-c1ccc(C(=O)N2CCN(c3cnccn3)CC2)cc1	15.98%
Cc1csc(N2CCN(C(=O)CCC(=O)c3ccc(C)s3)CC2)n1	7.228%

SMILES	Percent Effect
O=C(Cc1cccs1)N1Cc2nc(CN3CCCC3)oc2C1	101.2%
Cc1cc(NCC2(O)CCOCC2)nc2ccccc12	15.38%
CCCn1ncc(C(=O)NCc2n[nH]c3c2CCCCC3)c1C	-11.8%
COc1cccc(CNC(C)c2ccc(-n3ccnc3)cc2)c1O (configuration not stated)	3.228%
Cc1ccc(C(=O)N2C[C@@H]3C[C@@H](c4nnc(C5CC5)o4)O[C@@H]3C2)s1	-0.8808%
Cc1nc(CN2CCC(CNC(=O)Nc3ccccc3)CC2)oc1C	-9.889%
NCc1ccc(Oc2cccc(Cl)c2Cl)cc1	-2.508%
CCc1cc(C(=O)N2CCCC(Cc3ccc(NC)nn3)C2)on1 (configuration not stated)	109.6%
CCCc1nccn1-c1cccc(CN2CCCC2)c1	-15.07%
CCO[C@@H]1CN(S(=O)(=O)c2cn(C)cn2)[C@@H]2CCCO[C@@H]21.O=C(O)C(F)(F)F	-6.587%
COC(=O)[C@@H]1Cc2ncn(C)c2CN1S(=O)(=O)c1ccc(C)cc1	-10.72%
CC(NC(=O)COc1ccc(F)cc1)c1nnc2n1CCCCC2 (configuration not stated)	-2.87%
CC(C)c1ncc2c(n1)CN(CC1CCCCO1)CC2 (configuration not stated)	-13.54%
COCCN1CCCC(CCCc2ccccn2)(C(N)=O)C1 (configuration not stated)	100.6%
O=C(NCc1cnn2cccnc12)C1CC(=O)N(Cc2cccnc2)C1 (configuration not stated)	-5.518%
NC(=O)C1CCN(C(=O)Cn2nc(-c3ccccc3)oc2=O)C1 (configuration not stated)	-8.478%
CN1CCN(C(=O)c2cccc(S(=O)(=O)NCC3(C)COC3)c2)CC1	-15.33%
O=C(CCc1ccc2c(c1)OCO2)N1CCCCC1Cn1cccn1 (configuration not stated)	137.4%
CC(C)[C@@H]1CN(c2ncc(F)cn2)C[C@H]1NS(=O)(=O)N(C)C	83.11%
CCNC(=O)N(C)C(c1cccc(F)c1)c1ccccn1 (configuration not stated)	4.567%
CCn1ncc(CN2CCc3nc(-c4cccnc4)nc(O)c3C2)c1C	89.32%
Cc1cnc(N2C[C@@H]3[C@@H](C2)OCC(=O)N3CC(C)C)nc1.O=C(O)C(F)(F)F	-17.14%
CCN(C)c1ncnc2c1CCN(Cc1nccs1)CC2.O=C(O)C(F)(F)F.O=C(O)C(F)(F)F	-6.805%
CNC(=O)Cc1noc(-c2cc3c(s2)CCCCCC3)n1	-5.82%
Cc1cnc(N2Cc3nccn3CC(Cn3nc(C)nc3C)C2)nc1 (configuration not stated)	1.951%
O=C1CCC2(CCCN(C(=O)c3ccoc3)C2)CN1CCc1c[nH]cn1 (configuration not stated)	2.528%

SMILES	Percent Effect
Cc1nn(C)c(C)c1OCC(=O)N1CCCC1	-17.38%
CCSc1nc(N)c(NC(=O)c2ccc(C)cc2)c(=O)[nH]1	-2.31%
O=C(Nc1cccc(F)c1)NC1CCN(Cc2ccncc2)CC1	-11.06%
CCC(C)(NCC(=O)NC(=O)NC)c1nc(C)cs1 (configuration not stated)	-8.328%
O=C1CCc2cc(S(=O)(=O)NC(=O)c3ccc4c(c3)OCO4)ccc2N1	-58.45%
CC(=O)N1CCC(C)(c2nc(C)no2)CC1	134.3%
CCOCCCNC(=O)C1(C)CCC(=O)N1c1ccccc1OC (configuration not stated)	128.9%
CC(C)CN1C(=O)CO[C@@H]2CN(C(=O)CC(F)(F)F)C[C@H]21	-4.787%
COCC(C)(CCO)NC(=O)Nc1cccc(F)c1C (configuration not stated)	-3.176%
COCC(NC(=O)c1cn2ccsc2n1)c1ccnn1C (configuration not stated)	103.8%
CC(C)c1nc(C2CCCN(C(=O)Cc3cccnc3)C2)no1 (configuration not stated)	-1.83%
CN(C)C(=O)CN1C(=O)CCC12CCN(Cc1ccsc1)CC2.O=C(O)C(F)(F)F	105.6%
CCN1CC2(CC1=O)CN(C(=O)C(C)C)CCN(S(=O)(=O)CC)C2 (configuration not stated)	12.11%
CN(CCCNC(=O)NCc1ccncc1)CC(F)(F)F	-10.78%
CC(C)(C)Nc1c(C2CCCN(C(=O)C3CC3)C2)nc2ccccn12.Cl (configuration not stated)	97.63%
CC(C)n1ccnc1CN1CCOC(C)(C(=O)N2CCOCC2)C1 (configuration not stated)	127.3%
CS(=O)(=O)N1CCC2(CC1)CN(CC1CCOC1)c1ccccc12.O=C(O)C(F)(F)F (configuration not stated)	90.82%
Cc1noc(C)c1CNC(=O)N1CCC(CO)CC1	-12.65%
CCc1ncncc1C(=O)NCCNC(=O)c1ccc(C)c(F)c1	24%
CC(=O)N1CCc2c(nc(-c3ccncc3)nc2N(C)CC(O)CO)C1 (configuration not stated)	4.037%
O=C(C1CC(F)(F)C1)N1C[C@@H]2CN(CC3CCCC3)CCO[C@@H]2C1.O=C(O)C(F)(F)F	97.34%
Cc1nn(C)c2nc(N(C)CC3CCN(CC(C)C)C3)sc12 (configuration not stated)	-16.91%
c1ccc(SCCN2CCCC(Cn3ccnc3)C2)cc1 (configuration not stated)	-2.811%
CCn1cnnc1CNC(=O)N1CCOC(c2ccc(Cl)cc2)C1 (configuration not stated)	-28.88%
